Measured values reported in PubChem BioAssay (NCI).
“And” between values parts separate entries of the source, which are not always exact repeats. Equal values may be shown once. The panel holds about 79,000 compounds, 15% with a hit somewhere; the sample as a whole holds those more often. Some compounds were tested as several samples or in several runs, with calls that do not always agree. The source made the active and inactive calls. Cut-off read from the data, not from the text of the source: active = growth inhibition above about 70%; inactive = the rest.

How the values were obtained:
[1] = NCI Yeast Anticancer Drug Screen. Data for the rad50 strain (AID 155);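 note: 0% = growth of vehicle-only cultures of the same strain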; conditions: S. cerevisiae rad50 strain growth inhibition, stronger effect = higher value
Outline: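 Cells are treated with compound, grown, and their growth is then scored against vehicle-only cultures of the same repair-deficient yeast strain.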

[2] = NCI Yeast Anticancer Drug Screen. Data for the mec2-1 strain (AID 157); conditions: S. cerevisiae mec2-1 strain, stronger effect = higher value
Outline: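 Each compound was tested on mec2-1 yeast, a strain altered in DNA damage repair or cell cycle control. Growth inhibition is reported relative to vehicle.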

[3] = NCI Yeast Anticancer Drug Screen. Data for the sgs1 mgt1 strain (AID 161);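 note: 0% = growth of cultures given vehicle only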; conditions: S. cerevisiae sgs1 mgt1 strain, stronger effect = higher value
Outline: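 Genetically altered yeast, compound exposure, growth inhibition relative to vehicle.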

[4] = NCI Yeast Anticancer Drug Screen. Data for the cln2 rad14 strain (AID 165);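 note: 0% = growth equal to vehicle treated cultures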; conditions: S. cerevisiae cln2 rad14 strain, stronger effect = higher value
Outline: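 Test compounds were added to cln2 rad14 yeast cultures; inhibition of growth was then determined by comparison with vehicle treatment.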

[5] = NCI Yeast Anticancer Drug Screen. Data for the bub3 strain (AID 167); conditions: S. cerevisiae bub3 mutant strain, stronger effect = higher value
Outline: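 Part of a panel of yeast mutants defective in DNA damage repair or cell cycle regulation. Each strain is grown with compound, and inhibition is calculated relative to solvent-treated cultures.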

[6] = NCI Yeast Anticancer Drug Screen. Data for the mlh1 rad18 strain (AID 175); conditions: S. cerevisiae mlh1 rad18 strain growth inhibition, stronger effect = higher value
Outline: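 Inhibition values reflect reduced growth of mutant yeast versus vehicle-treated controls following compound exposure; the mutations affect DNA damage repair.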

[7] = at 5.0 µM (retest, dose inferred, filed as 0.5)
[8] = at 50.0 µM (retest, dose inferred, filed as 5.0)

Measured: growth inhibition

O=C(N/N=C/c1ccc(F)cc1)c1ccc(N(CCCl)CCCl)cc1
inactive: [1]; [7] -7% | [1]; [8] -5% | [1]; at 50.0 µM 38.9% | [2]; [7] -12% | [2]; [8] -11% | [2]; at 50.0 µM 18.2% | [3]; [7] -20% | [3]; [8] 2% | [3]; at 50.0 µM 56.8% | [4]; [7] -26% | [4]; [8] -34% | [4]; at 50.0 µM 25.2% | [5]; [7] -3% | [5]; [8] 3% | [5]; at 50.0 µM 27.8% | [6]; [7] -3% | [6]; [8] -8% | [6]; at 50.0 µM 59.3%

Oc1cc(Cl)c(Cl)cc1Cl
99.1% (active) and -3.1% (inactive): [3]; at 50.0 µM
active: [1]; [8] 98% | [2]; [8] 99% | [2]; at 50.0 µM 98.8% and 98.6% | [3]; [8] 99% | [4]; [8] 99% | [4]; at 50.0 µM 97.5% and 96.4% | [5]; [8] 99% | [5]; at 50.0 µM 98.1% and 97.2% | [6]; [8] 100%
inactive: [1]; [7] 30% | [2]; [7] 12% | [3]; [7] 17% | [4]; [7] 0% | [5]; [7] -2% | [6]; [7] 18%
98.5% (active) and 53% (inactive): [1]; at 50.0 µM
98.8% (active) and 52.5% (inactive): [6]; at 50.0 µM

[Cl][Pt+2][Cl].[NH-]C(c1ccccc1)C([NH-])c1ccccc1 (centres undefined)
inactive: [1]; [7] -11% | [1]; [8] 10% | [1]; at 50.0 µM -22.9% and 11% | [2]; [7] 2% | [2]; [8] -8% | [2]; at 50.0 µM -21.4% and 0.25% | [3]; [7] -10% | [3]; [8] 9% | [3]; at 50.0 µM 19% and 2.15% | [4]; [7] -23% | [4]; [8] -10% | [4]; at 50.0 µM 18.6% and 21.9% | [5]; [7] -9% | [5]; [8] 4% | [5]; at 50.0 µM -2.7% and -2.2% | [6]; [7] -6% | [6]; [8] 2% | [6]; at 50.0 µM -17.6% and 29.3%

CCC[CH2][Sn]1([CH2]CCC)[O]CC[S]1
active: [1]; [7] 83% | [1]; [8] 99% | [1]; at 50.0 µM 99.1% | [2]; [7] 87% | [2]; [8] 99% | [2]; at 50.0 µM 99% | [3]; [7] 81% | [3]; [8] 99% | [3]; at 50.0 µM 98.2% | [4]; [7] 78% | [4]; [8] 99% | [4]; at 50.0 µM 97.3% | [5]; [7] 87% | [5]; [8] 99% | [5]; at 50.0 µM 96.1% | [6]; [7] 84% | [6]; [8] 99% | [6]; at 50.0 µM 99.2%

CCC1(O)C(=O)OCc2c1cc(C)[nH]c2=O (centres undefined)
inactive: [1]; [7] -124% | [1]; [8] -25% | [1]; at 50.0 µM 0.75% | [2]; [7] -42% | [2]; [8] -45% | [2]; at 50.0 µM 0.1% | [3]; [7] -57% | [3]; [8] -45% | [3]; at 50.0 µM -5.5% | [4]; [7] -62% | [4]; [8] -64% | [4]; at 50.0 µM 23.9% | [5]; [7] -75% | [5]; [8] -56% | [5]; at 50.0 µM 4.45% | [6]; [7] -157% | [6]; [8] -85% | [6]; at 50.0 µM 4.95%

COC1/C=C\C=C(/C)C(=O)NC2=CC(=O)C(NCCCl)=C(CC(C)CC(OC)C(O)C(C)/C=C(/C)C1OC(N)=O)C2=O (centres undefined)
inactive: [1]; [7] 24% | [2]; [7] 49% | [6]; [7] 53%
active: [1]; [8] 97% | [1]; at 50.0 µM 91% | [2]; [8] 98% | [2]; at 50.0 µM 92.3% | [3]; [7] 89% | [3]; [8] 99% | [3]; at 50.0 µM 92.6% | [4]; [7] 88% | [4]; [8] 94% | [4]; at 50.0 µM 90.4% | [5]; [7] 87% | [5]; [8] 98% | [5]; at 50.0 µM 90.5% | [6]; [8] 98% | [6]; at 50.0 µM 89%

CC(C)(C)CC(C)(C)c1ccc(O)cc1
inactive: [1]; [7] -11% | [2]; [7] -12% | [3]; [7] -6% | [4]; [7] -7% | [5]; [7] -22% | [6]; [7] -9%
active: [1]; [8] 99% | [1]; at 50.0 µM 99.7% | [2]; [8] 99% | [2]; at 50.0 µM 99.7% | [3]; [8] 98% | [3]; at 50.0 µM 99.8% | [4]; [8] 99% | [4]; at 50.0 µM 99.5% | [5]; [8] 98% | [5]; at 50.0 µM 98.5% | [6]; [8] 99% | [6]; at 50.0 µM 99.6%

CCC[CH2][Sn]([CH2]CCC)([CH2]CCC)[O]C(=O)C[N+](C)(C)c1cc[c]([Hg][c]2ccc(N(C)C)cc2)cc1
active: [1]; [7] 99% | [1]; [8] 99% | [1]; at 50.0 µM 98.6% and 97.8% | [2]; [7] 100% | [2]; [8] 100% and 99% | [2]; at 50.0 µM 99.5% | [3]; [7] 100% | [3]; [8] 98% and 99% | [3]; at 50.0 µM 99.1% and 99.2% | [4]; [7] 99% | [4]; [8] 99% | [4]; at 50.0 µM 98.4% and 98.9% | [5]; [7] 99% | [5]; [8] 99% | [5]; at 50.0 µM 98.8% and 99.1% | [6]; [7] 99% | [6]; [8] 99% | [6]; at 50.0 µM 99% and 99.2%
